The record followed here is PubChem BioAssay AID485346 (Sanford-Burnham Center for Chemical Genomics, 2010).

Among all 330,000 compounds or so, about 10,000 (3%) were called active. The list comes from a sample in which actives are over-represented; it also holds similar structures and randomly drawn compounds. A number with no mark means an inactive call.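 Rule for the calls: active = inhibition of at least 50% at 8 µM in the primary screen; inactive = the rest.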

As a reminder, the inhibition is the change of the read-out against control, counted positive when it falls.

Chain of Protein Mdm4 (Homo sapiens) + E3 ubiquitin-protein ligase Mdm2 (Homo sapiens) (O15151 whole entry, looked up): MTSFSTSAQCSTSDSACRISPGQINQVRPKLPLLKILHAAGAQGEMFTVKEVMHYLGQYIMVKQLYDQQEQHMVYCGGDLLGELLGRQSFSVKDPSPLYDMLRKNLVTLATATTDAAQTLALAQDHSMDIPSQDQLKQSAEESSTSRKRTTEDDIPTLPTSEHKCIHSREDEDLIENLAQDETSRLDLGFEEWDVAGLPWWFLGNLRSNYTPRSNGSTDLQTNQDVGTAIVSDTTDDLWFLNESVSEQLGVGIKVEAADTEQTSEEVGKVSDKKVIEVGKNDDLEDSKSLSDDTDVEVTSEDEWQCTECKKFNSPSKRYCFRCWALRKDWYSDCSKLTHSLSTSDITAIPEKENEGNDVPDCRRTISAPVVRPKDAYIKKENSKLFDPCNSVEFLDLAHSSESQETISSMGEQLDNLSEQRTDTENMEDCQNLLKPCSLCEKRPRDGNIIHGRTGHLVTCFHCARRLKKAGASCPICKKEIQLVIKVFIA
Chain of Protein Mdm4 (Homo sapiens) + E3 ubiquitin-protein ligase Mdm2 (Homo sapiens) (Q00987 whole entry, looked up): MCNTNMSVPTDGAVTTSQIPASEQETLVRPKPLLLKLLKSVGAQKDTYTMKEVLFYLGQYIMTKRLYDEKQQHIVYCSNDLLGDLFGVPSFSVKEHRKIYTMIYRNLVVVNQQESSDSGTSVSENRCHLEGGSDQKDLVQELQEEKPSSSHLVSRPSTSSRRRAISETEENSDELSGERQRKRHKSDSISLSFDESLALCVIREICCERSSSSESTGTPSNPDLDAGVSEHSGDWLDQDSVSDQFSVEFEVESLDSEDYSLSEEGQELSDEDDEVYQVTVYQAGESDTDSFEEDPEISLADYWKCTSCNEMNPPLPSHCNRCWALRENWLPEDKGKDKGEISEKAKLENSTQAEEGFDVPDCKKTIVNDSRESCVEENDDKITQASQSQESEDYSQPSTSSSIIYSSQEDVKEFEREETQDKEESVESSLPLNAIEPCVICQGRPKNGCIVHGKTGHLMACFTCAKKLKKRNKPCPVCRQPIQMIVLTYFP

This assay addresses Protein Mdm4 (Homo sapiens) + E3 ubiquitin-protein ligase Mdm2 (Homo sapiens) (UniProt O15151+Q00987). As to the kind of experiment: inhibitors of human Mdm2-MdmX association, primary screen, cell-based, luminescence, split luciferase, SaOS-2, uHTS (AID 485346). To be noted: SaOS-2 split-luciferase Mdm2/MdmX complementation, at 8 µM, stronger effect = higher value.
Consider `Cn1c(N)cc(-c2ccc(F)cc2)c(C#N)c1=O`, for which the inhibition was 14%. Consider `CN1C(=O)/C(=C/c2ccco2)SC1=Nc1cccc(C(=O)O)c1`, for which the inhibition was -14.1%. As for `C=CCn1c(SCc2c(C)noc2C)nc2sc3c(c2c1=O)CCC(C)C3` (stereo unspecified), the figure is 52.5% (active); as for `O=C(Nc1cccc2c1CCCC2)c1ccc(F)cc1`, 11.9%.

Take `COc1ccccc1N1CCN(C(=O)c2cc(=O)c3cc(C)ccc3o2)CC1`: the inhibition was 40.1%. With `COC(=O)C1C(=O)NCC1c1ccc(C)cc1` (stereo unspecified), the inhibition was 13%. As for `Cc1ccc(-n2c(SCC(=O)NCCC3=CCCCC3)nc3n[nH]c(C)c3c2=N)cc1Cl`, the figure is 28.5%; as for `CC1=CC(C)(C)Nc2ccc(OC(=O)CN3C(=O)C4CCCCC4C3=O)cc21` (stereo unspecified), 54% (active); as for `Cc1ccc(C(=O)NCC(=O)O)s1`, 14%. Regarding `CCN1C(=O)/C(=C\N2CCN(c3cccc(Cl)c3)CC2)SC1=S`, the inhibition was 64.2% (active). Under `Cn1cc([N+](=O)[O-])c(C(=O)Nc2ccc3c(c2)OCCO3)n1` stands 15.1%.

Regarding `Cc1ccc(NC(=O)CC2C(=O)N(Cc3ccccc3)C(=S)N2NC(=O)c2cccc(F)c2)c(C)c1` (stereo unspecified), the inhibition is 6.53%. Under `COc1ccc(CC(=O)NCc2nnc(SCC(=O)Nc3ncc(C)s3)n2C)cc1` stands 6.63%; under `Oc1ccc(N=Nc2nccs2)c(O)c1`, 53.8% (active); under `C/C(=N\NC(=O)Cc1ccc(Br)cc1)c1cccnc1`, 9.71%. With `CCOc1ccccc1Nc1ccc2nonc2c1[N+](=O)[O-]`, the inhibition was 9.13%. As to `O=C(C1CC1)N1N=C(c2ccc(Br)cc2)CC1(O)C(F)(F)F` (stereo unspecified), the inhibition is -5.88%. Under `Cc1cccc(C(=O)N2CCCC(Nc3ccc(C(C)C)cc3)C2)n1` (stereo unspecified) stands -5.26%; under `CC1(c2ccccc2)NC(=O)N(CC(=O)N2CC(=O)Nc3ccccc32)C1=O` (stereo unspecified), -7.07%; under `CCSc1nc(=S)n(CC)c(C)c1C(C)=O`, 14.7%. With `O=C(CCNC(=O)c1ccccc1)Nc1nc2ccccc2s1`, the inhibition was -16.2%. As for `OC(CNCC1CCCO1)Cn1c2ccc(Br)cc2c2cc(Br)ccc21` (stereo unspecified), the figure is 101% (active); as for `CNC(=O)C1CC(=O)N(c2ccc(OCC(=O)Nc3ccccc3C)cc2)C1` (stereo unspecified), 10.1%.

With `Cc1cccc(N2O[C@H]3C=CC2CCCC3)n1`, the inhibition was 15.6%.

For `CN(c1ccccc1)S(=O)(=O)c1cc(C(=O)OCC(=O)N2CCN(C(=O)c3ccco3)CC2)ccc1Cl`, the inhibition is 15.6%. Under `N/C(=N\OC(=O)c1ccc2c(c1)OCO2)c1ccc(Br)cc1` stands 84.4% (active).

On to `O=C(NCc1ccccc1)c1ccc(S(=O)(=O)Nc2cccc(C(F)(F)F)c2)cc1`, for which the inhibition was 25.2%. On to `O=C(CN1C(=O)c2cccc3cccc1c23)Nc1ccccc1`, for which the inhibition is 26.2%.

With `Cc1cc(S(=O)(=O)N2CCOCC2)ccc1OCC(=O)Nc1cccc(C(F)(F)F)c1`, the inhibition is 23.2%. Under `COc1ccc(-c2n[nH]c(C)c2-c2ccc(OC)c(OC)c2)c(O)c1` stands 62.5% (active). As for `Cc1cc(C)cc(OCC(=O)Nc2cc(NC(=O)COc3cc(C)cc(C)c3)cc(C(=O)O)c2)c1`, the inhibition was 5.1%.

For `Cc1noc(NS(=O)(=O)c2ccc(NC(=O)c3oc4ccc(F)cc4c3C)cc2)c1C`, the inhibition was -34%. Under `O=[N+]([O-])c1ccccc1S(=O)(=O)Nc1cccc2cccnc12` stands 94.5% (active); under `O=C(CNC(=O)c1ccccc1Br)NNC(=O)c1cccs1`, 4.78%; under `Cc1ccccc1CN1C(=O)c2ccccc2Sc2ccc(C(=O)NCCCN3CCOCC3)cc21`, 24.3%.

`COc1ccccc1CC(=O)Nc1ccc([N+](=O)[O-])cc1OC`: the inhibition is 19.7%. In the case of `CC(=O)CCS(=O)(=O)c1ccc(C)c(C)c1`, the inhibition was 2.16%.

On to `O=C(CSc1ccccc1)Nc1nnc(/C=C/c2ccccc2)s1`, for which the inhibition is -2.82%. For `COc1cccc(/C=N/Nc2ccc(Cl)nn2)c1`, the inhibition was -64.5%. `CCOC(=O)[C@H]1[C@H]2COc3ccc(OC)cc3[C@@H]2N2C(=O)c3ccc(F)cc3NC(=O)[C@@]12C`: the inhibition was 17.8%. In the case of `O=C(Cn1c2[n+](c3ccc(C(F)(F)F)cc31)CCCCC2)Nc1c(F)cccc1F`, the inhibition is 13%. Turning to `Cc1ccccc1C(CC(=O)c1cccs1)C(C#N)C#N` (stereo unspecified), the inhibition was 75.4% (active). As for `OCCNCc1cccc(OCc2ccccc2Cl)c1`, the figure is 20.6%. For `CCN(CC)c1ccc(/C=N/NC(=O)c2cnccn2)c(O)c1`, the inhibition is 72.8% (active). As for `O=C(NN=C1CCC(=NNC(=O)c2cccnc2)CC1)c1cccnc1`, the figure is -0.152%. Under `COc1cccc(OC)c1C(=O)N1CCN(Cc2cccnc2)CC1` stands -4.03%. As for `O=C(O)CCCn1c(=O)c2cccn2c2ccc(F)cc21`, the figure is 4.87%. As to `COc1ccc(Cl)cc1C(=O)Nc1ccc(N(C)C(C)=O)cc1`, the inhibition is 1.34%. Under `Cc1ccc(-c2nc3ccccc3[nH]2)cc1NC(=O)c1sc2ccccc2c1Cl` stands 99.3% (active); under `O=C(NC(=O)N1CCSCC1)c1c(Cl)cccc1Cl`, -31.4%.

Consider `CCS(=O)(=O)N1CCC(N2CCN(c3ccccc3)CC2)CC1`, for which the inhibition is 1.56%.

For the compound `Cc1ccc(C)c(NS(=O)(=O)c2c(C)[nH]c(C)c2C(=O)N2CCCCC2)c1`, the inhibition was -0.656%. Under `Cc1oc2c(c1C(=O)N1CCOCC1)C(=O)c1ccccc1C2=O` stands 53.6% (active); under `COc1ccccc1C1=CC(=O)C[C@H](c2ccc(F)cc2)C1`, -0.761%; under `O=[N+]([O-])c1ccc(F)cc1Oc1nc(-c2cccnc2)nc2ccccc12`, 27.2%. Under `CCCCNc1c(-c2ccc(OC)c(Sc3ccc(OC)cc3)c2)nc2ccc(Cl)cn12` stands 41.1%; under `COc1cc2cc(C(=O)N/N=C/c3cccc(OC)c3OC)[nH]c2cc1OC`, -21.6%. As for `O=C(Cc1ccc(-n2c(=O)[nH]c3ccccc3c2=O)cc1)N1CCN(c2cccc(Cl)c2)CC1`, the figure is -17%; as for `CSc1ncc(Sc2ccccc2)c(C(=O)O)n1`, 8.72%.

`COc1ccc(CCNC(=O)COC(=O)c2ncc(Cl)c(Cl)c2Cl)cc1OC`: the inhibition was 8.42%. Under `COc1ccc(Nc2nnc(C)c3ccccc23)cc1` stands 5.02%. Under `O=C1NC(Nc2nc3ccccc3s2)(C(F)(F)F)C(=O)N1C1CCCCC1` (stereo unspecified) stands 66.2% (active). `CC(=O)N1CCc2c(sc(NC(=O)CCS(=O)(=O)c3ccccc3)c2C#N)C1`: the inhibition is 86.2% (active). Under `CC(=O)Nc1ccc(C(=O)/C=C/c2ccc[nH]2)cc1` stands 1.87%. Under `CCc1ccc(CN(C)C(C)C(=O)Nc2ccc(S(=O)(=O)N3CCCC3)cc2)cc1` (stereo unspecified) stands 20.1%. As for `Cc1cccc(N(CC(=O)N=Nc2c(O)[nH]c3ccccc23)S(C)(=O)=O)c1C`, the figure is -22.1%; as for `O=C(Nc1cc(Cl)cc(Cl)c1)C(NCCCO)c1ccccc1` (stereo unspecified), 14.1%. On to `Cn1c2ccccc2c(=O)c2c(O)cccc21`, for which the inhibition was 5.57%. Under `CCOC(=O)C1=C(c2ccccc2)NC(=O)NC1c1cc(OCC)c(O)c([N+](=O)[O-])c1` (stereo unspecified) stands -2.5%; under `C=C1CCN([C@H](C(=O)NCc2cc(OC)c(OC)c(OC)c2)C(C)C)S(=O)(=O)c2ccccc21`, -24.7%; under `Cc1ccc(S(=O)(=O)N(CC(=O)N/N=C/c2ccc(F)cc2)c2cccc3cccnc23)cc1`, 4.5%. As for `Cc1ccc(C(=O)C(=S)N2CCOCC2)cc1`, the figure is 10.1%; as for `CCN1CCN(c2ccc(S(=O)(=O)N3CCCCC3)cc2NC(=O)Cc2c(Cl)cccc2Cl)CC1`, 65.1% (active). `Cc1[nH]nc(-c2ccc(OCc3cnn(-c4ccccc4)c3)cc2O)c1Oc1ccc(Cl)cc1`: the inhibition is 68.4% (active). Turning to `CC(Oc1ccc(Br)cc1)C(=O)NC1CCCCCC1` (stereo unspecified), the inhibition was 0.219%. As for `CCC(C)C(N=C1NS(=O)(=O)c2ccccc21)C(=O)N1CCC(C)CC1` (stereo unspecified), the figure is 11.7%; as for `CCN1C(=S)N[C@@H](CCc2ccccc2)[C@H](C(=O)OC)[C@H]1C`, 6.92%. Under `CC[C@]1(C(=O)OC)[C@H]2C(=O)N(Cc3ccccc3)C(=O)[C@H]2[C@H]2CN=C(SCc3ccc(C#N)cc3)N21` stands 93% (active); under `Cc1ccc(/C=N/NC(=O)C2=NNC(c3ccccc3)(c3ccccc3)C2)c(O)c1`, 42.2%.

In the case of `CC(C)(C)NS(=O)(=O)CC12CCC(CC1=O)C2(C)C` (stereo unspecified), the inhibition is 8.21%. As to `CCN1C(=O)[C@H]2[C@@H](c3ccc(-c4ccc(F)cc4)cc3)N[C@@](Cc3ccccc3)(C(=O)OC)[C@H]2C1=O`, the inhibition was 48%. As for `CCN1C(=O)[C@@H]2[C@@H](c3ccc(-c4ccc(OC)cc4)c(OC)c3)N3CCC[C@@]3(C(=O)OC)[C@@H]2C1=O`, the figure is 28.1%. Under `CC(C)Nc1ncnc2c1nnn2Cc1ccccc1` stands -2.35%.

Take `COc1ccc(C(=O)/C=C/c2cccnc2)c(OC)c1`: the inhibition is 54.3% (active). Regarding `COc1ccc(C(C(=O)NC2CCCC2)N(CCCO)C(=O)Cn2nnc(-c3ccc(C)o3)n2)cc1` (stereo unspecified), the inhibition was -6.39%.

Take `CC(C)(C)c1ccc(/C=C/C(=O)Nc2ncccn2)cc1`: the inhibition is -199%. Take `Cc1oc2cc([N+](=O)[O-])c(O)c([N+](=O)[O-])c2c1C(=O)c1ccc(Br)cc1`: the inhibition is -16.1%.

As for `Cc1ccccc1NC(=O)Nc1ccccc1N1CCCCC1`, the inhibition is 2.88%. With `CCCCN(CC(=O)Nc1cccc(S(=O)(=O)N2CCCC2)c1)Cc1nc2ccccc2c(=O)[nH]1`, the inhibition is 15.4%. Regarding `CCCc1nc2c(c(=O)c3ccccc3n2C)c(=O)n1C1CCCCCC1`, the inhibition is 76.1% (active). As for `CCOc1ccc(NC(=O)CSc2nncn2C)cc1`, the figure is 6.1%.
